Laboratory results reported in PubChem BioAssay AID2405 (Southern Research Specialized Biocontainment Screening …, 2010).
Unmarked numbers belong to inactive results. The rule behind the calls is not given here.

assay: anti-RSV activity of probe candidates, cell-based (AID 2405); conditions: RSV cytopathic effect inhibition, HEp-2 cells, stronger effect = higher value; at 100 µM unless noted

Row | SMILES | maximum inhibition
1 | Cc1ccc2nc(SCC(=O)Nc3ccc4c(c3)CCC4)n(-c3ccccc3)c(=O)c2c1 | 47.5% [at 12.5 µM]
2 | CCOC(=O)C1(Cc2ccccc2C(F)(F)F)CCN(C2CCN(C(C)C)CC2)CC1 | 0.09% [at 0.2 µM]
3 | Nc1ccc2nc3n(c(=O)c2c1)CCC3 | 1.81% [at 12.5 µM]
4 | O=C(Nc1nc(-c2ccc(Cl)cc2)cs1)c1ccc(I)cc1 | 1.55% [at 25 µM]
5 | CC1CC(C)CN(CCCNC(=O)c2cc3c(s2)-c2ccccc2OC3)C1 (centres undefined) | 1.49% [at 25 µM]
6 | Cc1cc(OC(=O)c2c(F)cccc2F)n(Cc2ccccc2)n1 | 0.49% [at 3.13 µM]
7 | Cc1cccc2c1-c1sc(C(=O)NCCCN3CCC(C)CC3)cc1CO2 | 0.67% [at 0.2 µM]
8 | O=C(CSc1nc2ccccc2c(=O)n1-c1ccccc1F)Nc1ccc2c(c1)CCC2 | 7.99% [at 12.5 µM]
9 | COc1ccc(Cn2nc(C)cc2OC(=O)c2c(F)cccc2F)cc1 | 1.12% [at 0.39 µM]
10 | Oc1ccccc1C(Nc1nccs1)c1ccc2cccnc2c1O (centres undefined) | 4.97% [at 12.5 µM]
11 | OC1c2c(F)cccc2N=C2CCCN21 (centres undefined) | 0.86%
12 | CCCN(C(=O)c1ccccc1Cl)c1nc(-c2ccc(OC)cc2)cs1 | 14.1% [at 50 µM]
13 | CC1CCCN(CCCNC(=O)c2cc3c(s2)-c2ccccc2OC3)C1 (centres undefined) | 3.5% [at 25 µM]
14 | O=C(CSc1nc2ccccc2c(=O)n1-c1ccc(F)cc1F)Nc1ccc2c(c1)CCC2 | 5.7% [at 25 µM]
